TexasRed fluor – counter-screen for TRb-SRC2 inhibitors: fluorescence interference. TRb/SRC2 Texas Red total fluorescence interference. Potency, µM (top dose mostly 106 µM), inactives show at the highest dose fluorescence change, negative = quenching. 280,000 tested, 0.29% active. AID 1479; active means well fitted curve in either direction with a large enough effect; inconclusive means small, poorly fitted or top-dose-only effect
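Flags fluorescent or light-absorbing compounds by total fluorescence, S + 2P, at 555 nm excitation and 632 nm emission. Mixture: 20 nM Texas Red SRC2 peptide, 0.6 uM human TRb LBD, 1 uM T3, 5% DMSO; compound exposure 5 h at ambient temperature.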
TRb SRC2 PPI – disrupts binding of human TR beta to SRC2 | 280,000 tested, 0.065% active | Potency, µM (doses to about 106 µM), inactives show at the top dose activity change, negative = inhibition, actives largely listed as inhibitors | TRbeta-SRC2 peptide binding, fluorescence polarization; receptor liganded with 1 µM T3 | AID 1469 | P10828;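 further: plate controls were bound peptide for no effect and peptide without receptor for full effect; nearly all actives have a fitted effect of over 50% in size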
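Binding of a 20-amino-acid Texas Red SRC2 peptide (20 nM) to TRb ligand-binding domain (0.6 uM) with agonist T3 at 1 uM was followed by fluorescence polarization after a 5 hr room-temperature incubation.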
Tau ThT inhib – tau fibrillization inhibition (ThT binding) | P10636 | recombinant tau K18 P301L, heparin-induced fibrillization, ThT fluorescence | Potency, µM (titrated, usually from 57.4 µM), for the others: top-dose activity, negative = inhibition, hits mostly inhibitors | 270,000 tested, 2.1% active | AID 1460; further: nearly all actives have a fitted effect of over 55% in size
Target sequence (P10636 561-689 P618L limits assumed): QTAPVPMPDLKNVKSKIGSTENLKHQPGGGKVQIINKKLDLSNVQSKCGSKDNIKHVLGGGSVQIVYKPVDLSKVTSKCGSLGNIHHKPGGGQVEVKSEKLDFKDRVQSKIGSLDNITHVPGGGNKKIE
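Aggregation was driven by heparin (20 uM final) acting on recombinant tau […] bearing P301L in 100 mM sodium acetate pH 7; fibrils were detected with Thioflavin T.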
Tau fluor cs – counter-screen for tau fibril formation inhibitors | Potency, µM (top dose mostly 57.7 µM), without a hit: at the highest dose activity change, negative = decrease | 280,000 tested, 0.93% active | tau K18 P301L (four-repeat tau fragment) Alexa594 fluorescence, heparin fibrillization; further: nearly all actives have a fitted effect of over 55% in size
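Human K18 P301L tau (15 uM unlabeled plus 0.24 uM Alexa 594-labeled, final) in 100 mM sodium acetate pH 7 was mixed with compound and 20 uM heparin and incubated 6 hr at 37 C.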
RGS12 GoLoco inh – RGS12 GoLoco-Gai1 interaction inhibition; Gai1:RGS12 GoLoco peptide FP, rhodamine, 10 min; Potency, µM (series often up to 61.6 µM), for the others: top-dose activity, negative = inhibition, most hits filed as inhibitors; 230,000 tested, 0.44% active; AID 880; active means well fitted inhibition curve with a large enough effect, not every such curve was filed as active; inactive means no such curve, though single readings can be large or run the other way; further: nearly all actives have a fitted effect of over 30% in size
Target sequence (P63096 whole entry, looked up): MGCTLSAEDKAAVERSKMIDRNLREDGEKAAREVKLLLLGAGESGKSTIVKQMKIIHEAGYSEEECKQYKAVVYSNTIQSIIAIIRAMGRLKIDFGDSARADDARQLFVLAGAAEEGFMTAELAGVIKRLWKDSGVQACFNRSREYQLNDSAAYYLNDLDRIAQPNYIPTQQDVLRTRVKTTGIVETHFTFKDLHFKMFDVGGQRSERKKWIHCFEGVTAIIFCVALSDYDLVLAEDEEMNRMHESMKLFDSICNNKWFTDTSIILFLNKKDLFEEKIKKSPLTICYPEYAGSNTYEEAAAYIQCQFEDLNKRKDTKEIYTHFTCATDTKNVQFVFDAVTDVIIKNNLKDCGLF
Tau FP inhib – inhibitors of human tau fibril formation. K18 P301L tau heparin fibrillization, Alexa594 FP, 6 h. 280,000 tested, 0.39% active. Potency, µM (series often up to 57.7 µM), for the others: at the highest dose activity, negative = inhibition, actives largely listed as inhibitors. AID 1468; further: nearly all actives have a fitted effect of over 55% in size
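Recombinant K18 P301L […], labeled with Alexa 594 at 0.24 uM over 15 uM unlabeled; heparin inducer 20 uM final; 37 C, 6 hr; FP endpoint.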
Numbers without * were called inactive; [ ] = remark or other dose. Compounds with a hit are over-represented: about 3.2% of the library has one in this group of screens. Unless noted, the call rests on the fitted dose curve; in most records, active means well fitted curve in the direction sought with a large enough effect; inconclusive means small, poorly fitted or top-dose-only effect, or another doubt; inactive means no such curve, though single readings can be large; an effect the other way counts as inactive or inconclusive. Unless noted, on the % scale 0 is the no-effect control and ±100 the full control effect; potency means the concentration at half of the fitted maximal effect.

Results for CCOCC ?
TexasRed fluor: 4%; TRb SRC2 PPI: 0%

How did CCOC(=O)c1sc(NC(=O)c2cc(-c3ccc(C)cc3)nc3ccccc23)c(C#N)c1C do in these assays?
TexasRed fluor: -7%; TRb SRC2 PPI: 6%; Tau ThT inhib: inconclusive; Tau fluor cs: -26%; RGS12 GoLoco inh: -2%; Tau FP inhib: inconclusive

Results for S=c1nc[nH]c2c1ncn2Cc1ccco1 ?
RGS12 GoLoco inh: -9%[14.2 µM]

How did COC(=O)C1=C(C(=O)OC)C(c2cc(Cl)ccc2O)c2sc(=O)[nH]c2S1 (stereo unspecified) do in these assays?
TexasRed fluor: -4%; TRb SRC2 PPI: -4%; Tau ThT inhib: 25µM*; Tau fluor cs: inconclusive; RGS12 GoLoco inh: -5%; Tau FP inhib: -13%

What do the screens show for `C/C=C/C=C/CCCCCCCO`?
TexasRed fluor: -5%[201 µM]; TRb SRC2 PPI: 3%[201 µM]

How did COc1ccc2c(c1O)C(=O)c1ccccc1C2=O do in these assays?
TexasRed fluor: 0%; TRb SRC2 PPI: 3%; Tau ThT inhib: inconclusive; Tau fluor cs: -5%; RGS12 GoLoco inh: 1%; Tau FP inhib: 10%

How did Cc1ccc(-c2nn(-c3ccccc3)cc2C(=O)Nc2ccc(C)c(S(=O)(=O)N3CCOCC3)c2)cc1 do in these assays?
TexasRed fluor: 4%; TRb SRC2 PPI: 1%; Tau ThT inhib: -1%; Tau fluor cs: inconclusive; RGS12 GoLoco inh: 4%; Tau FP inhib: 16µM*

Results for NC(=O)C[C@@H](N)c1nn[nH]n1 ?
RGS12 GoLoco inh: -9%[14.2 µM]

How did C=CCSc1nc2ccccc2n1C(=O)/C=C/c1ccc(OC)c(OC)c1 do in these assays?
TexasRed fluor: 4%[53 µM]; TRb SRC2 PPI: -14%[53 µM]; Tau ThT inhib: 14µM*; Tau fluor cs: -20%; RGS12 GoLoco inh: 1%; Tau FP inhib: inconclusive

How did CCOC(=O)c1ccc(Nc2c(OCC)c(=O)c2=O)cc1 do in these assays?
TexasRed fluor: -3%; TRb SRC2 PPI: -8%; Tau fluor cs: 18µM*[quencher]; RGS12 GoLoco inh: 5%; Tau FP inhib: -5%

What do the screens show for `C(=C\c1ccccn1)/c1ccccn1`?
TexasRed fluor: 6%; TRb SRC2 PPI: -8%; Tau ThT inhib: -15%; Tau fluor cs: -17%; RGS12 GoLoco inh: 7%; Tau FP inhib: -7%

How did Clc1ccc(N=c2ssnc2Cl)nc1 do in these assays?
TexasRed fluor: 2%[53 µM]; TRb SRC2 PPI: 0%[53 µM]; Tau ThT inhib: -8%; Tau fluor cs: -9%; RGS12 GoLoco inh: 10%; Tau FP inhib: -7%

What do the screens show for `CCOc1ccc(/C=C/C(=O)Nc2sc3c(c2C(=O)OC)C(C(=O)OC)CC3)cc1` (stereo unspecified)?
TexasRed fluor: -23%; TRb SRC2 PPI: 3%; Tau ThT inhib: 3.2µM*; Tau fluor cs: inconclusive; Tau FP inhib: inconclusive

What do the screens show for `Cc1ccc(N=Nc2c(C)[nH]n(-c3ccccc3)c2=O)c(C)c1`?
TexasRed fluor: -1%; TRb SRC2 PPI: -1%; Tau ThT inhib: -18%; Tau fluor cs: 11%[2.34 µM]; RGS12 GoLoco inh: 4%; Tau FP inhib: -4%

Results for COc1cccc2c(=S)c(CCC(C)=O)c(C)[nH]c12 ?
TexasRed fluor: 2.8µM*[quencher]; TRb SRC2 PPI: -17%[53 µM]; Tau ThT inhib: 8%; Tau fluor cs: 3%; RGS12 GoLoco inh: -23%; Tau FP inhib: 3%

What do the screens show for `C[N+]1(CC2COC3(CCCCC3)O2)CCCCC1` (stereo unspecified)?
TexasRed fluor: -4%; TRb SRC2 PPI: -3%; Tau fluor cs: 6%; RGS12 GoLoco inh: 8.9µM*; Tau FP inhib: 4%

What do the screens show for `CCN(CC)c1ccc(NC(=O)CCS(=O)(=O)c2cc3c(cc2Cl)NC(=O)CO3)c(C)c1`?
TexasRed fluor: -7%; TRb SRC2 PPI: 2%; Tau ThT inhib: 10%; Tau fluor cs: inconclusive; Tau FP inhib: inconclusive

What do the screens show for `CCc1cc(-c2n[nH]c(C)c2-c2ccc3c(c2)OCCO3)c(O)cc1O`?
TexasRed fluor: 0%; TRb SRC2 PPI: 0%; Tau ThT inhib: inconclusive; Tau fluor cs: 10µM*[quencher]; RGS12 GoLoco inh: -3%; Tau FP inhib: 14%

What do the screens show for `COc1ccc(C2(C(=O)c3ccccc3)C(=O)c3ccccc3C2=O)cc1`?
TexasRed fluor: -2%; TRb SRC2 PPI: 2%; Tau ThT inhib: 14µM*; Tau fluor cs: inconclusive; RGS12 GoLoco inh: 16%; Tau FP inhib: inconclusive

Results for C/C(CCN1CCCc2nc(C)c(C)cc21)=N\OC[C@@H](O)[C@@H]1O[C@@H]2OC(C)(C)O[C@@H]2[C@H]1O ?
TexasRed fluor: -1%[11.2 µM]; TRb SRC2 PPI: -6%[11.2 µM]; Tau ThT inhib: -9%[11.5 µM]; Tau fluor cs: -3%[11.6 µM]; Tau FP inhib: 10%[11.6 µM]

What do the screens show for `O=C(c1cc2ccccc2o1)N1CCN=C1SCc1cccnc1`?
TexasRed fluor: 0%; TRb SRC2 PPI: 1%; Tau ThT inhib: -18%; Tau fluor cs: -14%; RGS12 GoLoco inh: 18%; Tau FP inhib: 2%

Results for [O-]/C(=C(\C(=S)Nc1cccc2ccccc12)[n+]1ccccc1)c1ccc2c(c1)OCCO2 ?
TexasRed fluor: -3%; TRb SRC2 PPI: inconclusive; Tau ThT inhib: 13µM*; Tau fluor cs: inconclusive; RGS12 GoLoco inh: 19%; Tau FP inhib: inconclusive

Results for CCCCCC[N+](C)(C)CCSSCC[N+](C)(C)CCCCCC ?
TexasRed fluor: -2%; TRb SRC2 PPI: -20%; Tau ThT inhib: 7.1µM*; Tau fluor cs: -23%; RGS12 GoLoco inh: -37%; Tau FP inhib: inconclusive

What do the screens show for `COc1ccc(OCC(=O)NNc2c3ccccc3nc3ccccc23)cc1`?
TexasRed fluor: -8%; TRb SRC2 PPI: -2%; Tau ThT inhib: 6.3µM*; Tau fluor cs: 16µM*[quencher]; RGS12 GoLoco inh: -2%; Tau FP inhib: inconclusive

Results for Cc1c(C(=O)c2no[n+]([O-])c2C(=O)c2cnn(C)c2C)cnn1C ?
TexasRed fluor: 0%; TRb SRC2 PPI: -4%; Tau ThT inhib: 14µM*; Tau fluor cs: -19%; RGS12 GoLoco inh: -13%; Tau FP inhib: inconclusive

How did COc1cccc(N=Nc2c(=O)[nH]n3c(C)cc(C)nc23)c1 do in these assays?
TexasRed fluor: -9%; TRb SRC2 PPI: 3%; Tau ThT inhib: inconclusive; Tau fluor cs: -8%; RGS12 GoLoco inh: 3%; Tau FP inhib: 4%
